In the library only some 8.8% were active in any assay of this set; here they are far more common.
HT1080-NT tox: kills 2HG-producing HT-1080-NT fibrosarcoma cells; 360,000 tested, 1.6% active; HT-1080-NT fibrosarcoma viability, CellTiter-Glo ATP luminescence, 48 h; AID 686970; Potency, µM (highest dose often 46.1 µM), actives largely listed as cytotoxic;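 also: NT is the 2HG producing partner of a matched IDH1 knockdown line; nearly all actives have a fitted effect of over 55% in size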
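Compounds were tested in concentration-response format on HT-1080-NT cells for 48 hours at 37 degrees C. Cell viability came from CellTiter-Glo luminescence; curves were classified by r2, response magnitude and activity.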
IL1B secr inh: blocks inflammasome-driven IL-1 beta release; THP-1 LPS/ATP IL-1B secretion, AlphaLISA, 16 h; active compounds read low; activity change, % at 57.5 µM; 360,000 tested, 4.7% active; in the data active = activity change below about -50%; inconclusive = mostly about -30% to -49%
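Secreted IL-1B measured by AlphaLISA bead assay after 16 h compound exposure of THP-1 cells; compounds (final up to 57.5 uM) added 1 h before LPS (250 ng/mL) and ATP (1.25 mM) stimulation; lower signal means less secretion.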
KB-3-1 tox: KB-3-1 parental cell cytotoxicity | KB-3-1 viability, CellTiter-Glo ATP luminescence, 72 h | Potency, µM (titrated, usually from 46.1 µM), hits mostly cytotoxic | 400,000 tested, 1.4% active | AID 1347075; also: nearly all actives have a fitted effect of over 60% in size
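72 h, 37 °C compound treatment of KB-3-1 parental cells; CellTiter-Glo added, 10 min, luminescence read. Data corrected against DMSO-only plates and normalized before curve fitting.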
KB-V1 MDR tox: KB-V1 MDR subline cytotoxicity. KB-V1 MDR cells viability, CellTiter-Glo, 72 h. Potency, µM (top dose mostly 46.1 µM), most hits filed as cytotoxic. 400,000 tested, 3.4% active. AID 1347076; also: nearly all actives have a fitted effect of over 60% in size
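Cytotoxicity via CellTiter-Glo luminescence after 72 h compound exposure at 37 degrees C. Cells: drug-selected KB-V1 line, DMEM phenol-red free plus 10% FBS. Compounds tested at multiple concentrations; normalized data fitted to concentration-effect curves.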
HT1080 IDH1KD tx: HT-1080 IDH1 knockdown cell toxicity (counter line) | HT-1080 IDH1 knockdown viability, ATP luminescence, 48 h | Potency, µM (series often up to 46.1 µM), actives largely listed as cytotoxic | 360,000 tested, 2% active | AID 686971
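Using the IDH1-knockdown HT-1080 line run in the same batch and compound series as the NT line, viability after 48 h at 37 °C was determined by CellTiter-Glo luminescence and expressed as % activity.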
Hits are given with their value; n = inactive; u = inconclusive; x = no result shown; [ ] = remark or other dose. Unless noted, calls follow the shape of the dose curve; as a rule, active = well fitted curve in the direction sought with a large enough effect; inconclusive = small, poorly fitted or top-dose-only effect, or another doubt; inactive = no such curve, though single readings can be large; an effect the other way counts as inactive or inconclusive.

SMILES	HT1080-NT tox	IL1B secr inh	KB-3-1 tox	KB-V1 MDR tox	HT1080 IDH1KD tx
Cc1cc(=O)c2cc(Br)ccc2[nH]1	n	n	n	16µM	n
CCOc1ccc2[nH]c(=O)c(CN(Cc3cccs3)Cc3nnnn3C(C)(C)CC)cc2c1	n	u	n	18.4µM	n
CC(Sc1nc2ccccc2c(=O)n1CC1CCCO1)C(=O)NC(C)c1ccccc1 (stereo unspecified)	n	n	n	n	n
CC(=O)Nc1ccc(NC(=O)COC(=O)c2ccccc2OCc2cccc(Br)c2)cc1	x	x	n	n	x
COc1ccc(N2CCN(C(=O)CSc3nc4nc(C)cc(C)n4n3)CC2)cc1	n	n	n	21µM	n
Cc1cccc(C)c1NC(=O)c1cnccn1	n	n	n	n	n
O=C(CCNc1cccc(F)c1)c1cccc([N+](=O)[O-])c1	u	-86.0	n	n	u
CCc1nc2sc3c(c2c(=O)n1NC(=O)CCl)CCCC3	n	-77	n	u	u
CNC(=S)N(CCc1c(C)[nH]c2ccc(F)cc12)Cc1cccnc1	n	n	n	n	n
CCOC(=O)C1CCCN(C(=O)CN2C(=O)c3ccccc3C2=O)C1 (stereo unspecified)	n	n	n	n	n
COc1ccc(OC)c(/C=C/C(=O)N2CCN(S(=O)(=O)c3cc(C)ccc3C)CC2)c1	n	u	n	n	n
COc1ccccc1-c1noc(CCCC(=O)Nc2cc(C)ccc2C)n1	x	x	n	n	x
CCOc1cc2c(cc1O)C(=NOC)CC1C2CCC2(C)C(O)CCC12 (stereo unspecified)	1.6µM	n	0.65µM	0.52µM	1.5µM
N/C(=N\c1nc(CSc2nc3ccccc3s2)cc(=O)[nH]1)Nc1ccc(F)cc1	u	n	12µM	n	n
CC1=C(C(=O)OCc2ccc3c(c2)OCO3)C(c2ccc(Cl)cc2)NC(=O)N1 (stereo unspecified)	2.5µM	n	u	12µM	2.2µM
Cc1ccc(S(=O)(=O)N2C3CC(c4ccccc4)N(S(=O)(=O)c4ccccc4Cl)CC3C(=O)C[C@H]2c2ccccc2)cc1 (stereo partly specified)	n	n	n	n	n
Cc1ccc2cc(C(c3nnnn3C3CCCC3)N(Cc3ccccc3)Cc3ccco3)c(=O)[nH]c2c1 (stereo unspecified)	n	n	n	u	n
COc1cc(/C=C/c2cc[n+](C)c3ccccc23)cc(OC)c1OC	x	x	u	n	x
Cc1cccc(N2CCN(S(=O)(=O)c3cc(-c4cc(C)no4)ccc3C)CC2C)c1 (stereo unspecified)	u	n	u	u	4.61µM
CS(=O)(=O)c1ccc(Cl)c(NC(=O)CCl)c1	u	-100	6.5µM	21µM	u
COc1ccc(N2CCN(C(=O)CSc3nnc4c(C)cc5ccc(C)c(C)c5n34)CC2)cc1	n	-66	n	n	n
O=C(NCC(c1ccco1)N1CCCCC1)c1ccc(OCc2ccccc2)cc1 (stereo unspecified)	n	n	n	n	n
COc1ccc(-c2cn(-c3ccccc3)c3[n+]2CCS3)cc1	u	n	3.3µM	n	13µM
CC(C)(C)OC(=O)N1CCC(c2c(C(=O)N3CCN(c4ccccc4F)CC3)cnn2-c2ccccc2Cl)CC1	x	x	n	n	x
O=Nc1nc2ncccn2c1-c1ccccc1	n	-83.6	n	u	11.6µM
SMILES	HT1080-NT tox	IL1B secr inh	KB-3-1 tox	KB-V1 MDR tox	HT1080 IDH1KD tx
Cn1nc(SCc2ccccc2)c(=O)n(C(c2ccccc2)c2ccccc2)c1=O	n	n	u	21µM	n
CNC(=O)C(=O)Nc1cc2c3c(c1)C(C)C(=O)N3CCC2 (stereo unspecified)	n	n	n	n	n
CC1CCCN(c2ccc(C(=O)NCc3ccco3)cc2[N+](=O)[O-])C1 (stereo unspecified)	n	-61	n	n	n
CN(C)c1cccc(-c2cnc(N3CCC(c4ncc[nH]4)CC3)s2)c1	x	x	n	n	x
CCOC(=O)c1c(C)[nH]c(C)c1C(=O)CSc1nc2ccccc2c(=O)n1-c1ccc(C)cc1	n	n	n	n	n
COC(=O)c1cc(C(=O)N2CCOCC2)cc([N+](=O)[O-])c1	n	n	n	n	n
Cn1ncc2cc3c(Nc4ccc(Cl)cc4)cccc3nc21	u	n	n	n	u
O=C(c1ccc2c(Cl)c3c(nc2c1)CCCC3)N1CCN(c2ccc(Cl)cc2)CC1	x	x	n	n	x
O=C(/C=C/c1ccc2c(c1)OCO2)Nc1cccc([S+](=O)([O-])Nc2ccccc2F)c1	x	x	n	n	x
O=C(Nc1ccccc1-c1nc2ccccc2[nH]1)c1ccc(S(=O)(=O)N2CCCCC2)cc1	n	n	n	u	n
CCC(C)NC(=O)Nc1ccc(Br)cc1 (stereo unspecified)	n	n	n	n	n
COc1nc(Nc2ccc(OC)c(Cl)c2)nc(OC)n1	n	n	u	18µM	n
O=C(CSc1nc2ccccc2nc1SCC(=O)N1CCCCC1)N1CCCCC1	u	-59	n	n	n
COc1cccc(OCc2nc3ccccc3n2CCOc2ccc(C)cc2)c1	x	x	n	n	x
COc1cc(C(=O)NC(=S)NNC(=O)c2cnccn2)cc(OC)c1OC	u	n	u	u	15µM
COc1ccc(/C=N/Nc2cc(C)nc3ccc(Br)cc23)cc1	7.3µM	-101	u	16µM	21µM
CC(=O)N1CCN(c2csc3ccc(F)cc3c2=O)CC1	x	x	n	n	x
CCCC(=O)NC(c1ccc(Cl)cc1Cl)c1ccc2cccnc2c1O (stereo unspecified)	u	n	u	n	8.2µM
Cc1nc2ccccn2c1C(=O)CSc1ccccc1	u	n	n	n	n
Oc1ccc2cc(Br)ccc2c1CN1CCCC1	n	-57.5	n	n	n
COc1cc2cc(-c3ccc(O)cc3O)nc(C)c2cc1OC	n	-73	u	6.5µM	u
N#C/C(=C\c1ccc(O)cc1)C(=O)N1CCCC1	n	n	n	n	n
CC(C)(C)c1ccc(C(=O)C2CCCN(C(=O)CCn3cncn3)C2)cc1 (stereo unspecified)	n	n	u	u	n
COC(=O)c1cn(NC(=O)c2ccc([N+](=O)[O-])cc2Cl)c(=O)c2ccccc12	n	n	n	n	n
Nc1cc(=O)[nH]c2c1CCC2	x	x	u	n	x
SMILES	HT1080-NT tox	IL1B secr inh	KB-3-1 tox	KB-V1 MDR tox	HT1080 IDH1KD tx
COc1cccc(NC(=O)CN2CCN(S(=O)(=O)c3ccc(F)cc3)CC2)c1	n	n	n	n	n
NC(=O)c1cc([N+](=O)[O-])ccc1N1CCN(Cc2ccccc2)CC1	n	n	n	n	n
COc1ccc(OC)c(CNC(=O)c2cc3ccc4cccnc4c3[nH]2)c1	x	x	n	n	x
O=C(Nc1cc2c(cc1Cl)-c1ccc([N+](=O)[O-])cc1C2=NO)C(F)(F)F	n	-65	u	n	n
C=CCn1c(Sc2ncc([N+](=O)[O-])s2)n[nH]c1=O	5.8µM	-103	u	n	5.2µM
CCCCc1c(-c2ccccc2OC)ncn1Cc1ccc(-c2ccccc2)cc1	u	u	u	10µM	u
C[C@H](CO)N1C[C@H](C)[C@@H](CN(C)Cc2ccc(Cl)c(Cl)c2)Oc2c(NC(=O)CCC(F)(F)F)cccc2C1=O	n	-69.5	u	n	n

Screens: PubChem BioAssay, National Center for Advancing Translational Sciences (NCATS)
